# Reference: the supplement of paper PMC4466140
# Legend:
# Test in all cases: SPOT peptide array binding signal intensity (averaged, normalized) (arbitrary units (background-subtracted, floor 0; scale differs between SH3 domains)); higher = stronger binding of the SH3 domain to the peptide
# AgAbp1 = molecular target: AgAbp1
# Outline: (§1)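 GST-SH3 fusions from four yeast species, purified on glutathione Sepharose, were incubated at 10 μg/ml overnight at 4°C on membranes of synthetic 15-mer peptides in which cysteines were replaced with serines. Binding signal is the normalized, background-subtracted spot intensity averaged over replicates, in domain-specific arbitrary units.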
# AgBbc1 = molecular target: AgBbc1
# Outline: as §1
# AgBem1-D1 = molecular target: AgBem1-D1
# Outline: as §1
# AgBzz1-D1 = molecular target: AgBzz1-D1
# Outline: as §1
# AgBzz1-D2 = molecular target: AgBzz1-D2
# Outline: as §1
# AgCyk3 = molecular target: AgCyk3
# Outline: as §1
# AgFus1 = molecular target: AgFus1
# Outline: as §1
# AgHof1 = molecular target: AgHof1
# Outline: as §1
# AgHse1 = molecular target: AgHse1
# Outline: as §1
# AgLsb1 = molecular target: AgLsb1
# Outline: as §1
# AgLsb4 = molecular target: AgLsb4
# Outline: as §1
# AgMyo5 = molecular target: AgMyo5
# Outline: as §1
# AgNbp2 = molecular target: AgNbp2
# Outline: as §1
# AgRvs167 = molecular target: AgRvs167
# Outline: as §1
# AgSho1 = molecular target: AgSho1
# Outline: as §1
# AgSla1-D1-D2 = molecular target: AgSla1-D1-D2
# Outline: as §1
# AgSla1-D3 = molecular target: AgSla1-D3
# Outline: as §1
# CaAbp1-D1 = molecular target: CaAbp1-D1
# Outline: as §1
# CaAbp1-D2 = molecular target: CaAbp1-D2
# Outline: as §1
# CaBbc1 = molecular target: CaBbc1
# Outline: as §1
# CaBem1-D1 = molecular target: CaBem1-D1
# Outline: as §1
# CaBzz1-D1 = molecular target: CaBzz1-D1
# Outline: as §1
# CaBzz1-D2 = molecular target: CaBzz1-D2
# Outline: as §1
# CaCyk3 = molecular target: CaCyk3
# Outline: as §1
# CaFus1 = molecular target: CaFus1
# Outline: as §1
# CaHof1 = molecular target: CaHof1
# Outline: as §1
# CaHse1 = molecular target: CaHse1
# Outline: as §1
# CaLsb1 = molecular target: CaLsb1
# Outline: as §1
# CaLsb4 = molecular target: CaLsb4
# Outline: as §1
# CaMyo5 = molecular target: CaMyo5
# Outline: as §1
# CaNbp2 = molecular target: CaNbp2
# Outline: as §1
# CaRvs167 = molecular target: CaRvs167
# Outline: as §1
# CaRvs167-3 = molecular target: CaRvs167-3
# Outline: as §1
# CaSho1 = molecular target: CaSho1
# Outline: as §1
# CaSla1-D1-D2 = molecular target: CaSla1-D1-D2
# Outline: as §1
# CaSla1-D3 = molecular target: CaSla1-D3
# Outline: as §1
# ScAbp1 = molecular target: ScAbp1
# Outline: as §1
# ScBbc1 = molecular target: ScBbc1
# Outline: as §1
# ScBem1-D1 = molecular target: ScBem1-D1
# Outline: as §1
# ScBzz1-D1 = molecular target: ScBzz1-D1
# Outline: as §1
# ScBzz1-D2 = molecular target: ScBzz1-D2
# Outline: as §1
# ScCyk3 = molecular target: ScCyk3
# Outline: as §1
# ScFus1 = molecular target: ScFus1
# Outline: as §1
# ScHof1 = molecular target: ScHof1
# Outline: as §1
# ScHse1 = molecular target: ScHse1
# Outline: as §1
# ScLsb1 = molecular target: ScLsb1
# Outline: as §1
# ScLsb2 = molecular target: ScLsb2
# Outline: as §1
# ScLsb3 = molecular target: ScLsb3
# Outline: as §1
# ScLsb4 = molecular target: ScLsb4
# Outline: as §1
# ScMyo3 = molecular target: ScMyo3
# Outline: as §1
# ScMyo5 = molecular target: ScMyo5
# Outline: as §1
# ScNbp2 = molecular target: ScNbp2
# Outline: as §1
# ScPex13 = molecular target: ScPex13
# Outline: as §1
# ScRvs167 = molecular target: ScRvs167
# Outline: as §1
# ScSho1 = molecular target: ScSho1
# Outline: as §1
# ScSla1-D1-D2 = molecular target: ScSla1-D1-D2
# Outline: as §1
# ScSla1-D3 = molecular target: ScSla1-D3
# Outline: as §1
# SpAbp1-D1 = molecular target: SpAbp1-D1
# Outline: as §1
# SpBbc1 = molecular target: SpBbc1
# Outline: as §1
# SpBzz1-D1 = molecular target: SpBzz1-D1
# Outline: as §1
# SpBzz1-D2 = molecular target: SpBzz1-D2
# Outline: as §1
# SpCyk3 = molecular target: SpCyk3
# Outline: as §1
# SpHof1 = molecular target: SpHof1
# Outline: as §1
# SpHof1-2 = molecular target: SpHof1-2
# Outline: as §1
# SpHof1-3 = molecular target: SpHof1-3
# Outline: as §1
# SpHse1 = molecular target: SpHse1
# Outline: as §1
# SpLsb1 = molecular target: SpLsb1
# Outline: as §1
# SpLsb4 = molecular target: SpLsb4
# Outline: as §1
# SpMyo1 = molecular target: SpMyo1
# Outline: as §1
# SpNbp2 = molecular target: SpNbp2
# Outline: as §1
# SpPex13 = molecular target: SpPex13
# Outline: as §1
# SpRvs167 = molecular target: SpRvs167
# Outline: as §1
# SpSla1-D1-D2 = molecular target: SpSla1-D1-D2
# Outline: as §1
# SpSla1-D3 = molecular target: SpSla1-D3
# Outline: as §1
binder,measurement,setting,value
IPSRPAPKPPSSASA,SPOT peptide array binding signal intensity,AgAbp1,14
same,SPOT peptide array binding signal intensity,AgBbc1,289
same,SPOT peptide array binding signal intensity,AgBem1-D1,35
same,SPOT peptide array binding signal intensity,AgBzz1-D1,18
same,SPOT peptide array binding signal intensity,AgBzz1-D2,19
same,SPOT peptide array binding signal intensity,AgCyk3,1
same,SPOT peptide array binding signal intensity,AgFus1,≤ 0
same,SPOT peptide array binding signal intensity,AgHof1,≤ 0
same,SPOT peptide array binding signal intensity,AgHse1,50.5
same,SPOT peptide array binding signal intensity,AgLsb1,475
same,SPOT peptide array binding signal intensity,AgLsb4,12
same,SPOT peptide array binding signal intensity,AgMyo5,1790
same,SPOT peptide array binding signal intensity,AgNbp2,8100
same,SPOT peptide array binding signal intensity,AgRvs167,1.67
same,SPOT peptide array binding signal intensity,AgSho1,≤ 0
same,SPOT peptide array binding signal intensity,AgSla1-D1-D2,16
same,SPOT peptide array binding signal intensity,AgSla1-D3,3.25
same,SPOT peptide array binding signal intensity,CaAbp1-D1,102
same,SPOT peptide array binding signal intensity,CaAbp1-D2,128
same,SPOT peptide array binding signal intensity,CaBbc1,1300
same,SPOT peptide array binding signal intensity,CaBem1-D1,1620
same,SPOT peptide array binding signal intensity,CaBzz1-D1,1550
same,SPOT peptide array binding signal intensity,CaBzz1-D2,1510
same,SPOT peptide array binding signal intensity,CaCyk3,190
same,SPOT peptide array binding signal intensity,CaFus1,30
same,SPOT peptide array binding signal intensity,CaHof1,≤ 0
same,SPOT peptide array binding signal intensity,CaHse1,1.25
same,SPOT peptide array binding signal intensity,CaLsb1,1.25
same,SPOT peptide array binding signal intensity,CaLsb4,53.5
same,SPOT peptide array binding signal intensity,CaMyo5,156
same,SPOT peptide array binding signal intensity,CaNbp2,4920
same,SPOT peptide array binding signal intensity,CaRvs167,17
same,SPOT peptide array binding signal intensity,CaRvs167-3,2
same,SPOT peptide array binding signal intensity,CaSho1,≤ 0
same,SPOT peptide array binding signal intensity,CaSla1-D1-D2,2030
same,SPOT peptide array binding signal intensity,CaSla1-D3,46.5
same,SPOT peptide array binding signal intensity,ScAbp1,65
same,SPOT peptide array binding signal intensity,ScBbc1,502
same,SPOT peptide array binding signal intensity,ScBem1-D1,≤ 0
same,SPOT peptide array binding signal intensity,ScBzz1-D1,16
same,SPOT peptide array binding signal intensity,ScBzz1-D2,10
same,SPOT peptide array binding signal intensity,ScCyk3,≤ 0
same,SPOT peptide array binding signal intensity,ScFus1,4
same,SPOT peptide array binding signal intensity,ScHof1,1
same,SPOT peptide array binding signal intensity,ScHse1,40
same,SPOT peptide array binding signal intensity,ScLsb1,6
same,SPOT peptide array binding signal intensity,ScLsb2,55
same,SPOT peptide array binding signal intensity,ScLsb3,197
same,SPOT peptide array binding signal intensity,ScLsb4,9
same,SPOT peptide array binding signal intensity,ScMyo3,3540
same,SPOT peptide array binding signal intensity,ScMyo5,1990
same,SPOT peptide array binding signal intensity,ScNbp2,5880
same,SPOT peptide array binding signal intensity,ScPex13,2620
same,SPOT peptide array binding signal intensity,ScRvs167,149
same,SPOT peptide array binding signal intensity,ScSho1,≤ 0
same,SPOT peptide array binding signal intensity,ScSla1-D1-D2,6020
same,SPOT peptide array binding signal intensity,ScSla1-D3,233
same,SPOT peptide array binding signal intensity,SpAbp1-D1,40
same,SPOT peptide array binding signal intensity,SpBbc1,65
same,SPOT peptide array binding signal intensity,SpBzz1-D1,404
NIKVLLNPKLGKPVK,SPOT peptide array binding signal intensity,AgAbp1,15
same,SPOT peptide array binding signal intensity,AgBbc1,10.2
same,SPOT peptide array binding signal intensity,AgBem1-D1,4
same,SPOT peptide array binding signal intensity,AgBzz1-D1,13
same,SPOT peptide array binding signal intensity,AgBzz1-D2,73.5
same,SPOT peptide array binding signal intensity,AgCyk3,≤ 0
same,SPOT peptide array binding signal intensity,AgFus1,316
same,SPOT peptide array binding signal intensity,AgHof1,17
same,SPOT peptide array binding signal intensity,AgHse1,760
same,SPOT peptide array binding signal intensity,AgLsb1,≤ 0
same,SPOT peptide array binding signal intensity,AgLsb4,61
same,SPOT peptide array binding signal intensity,AgMyo5,2.5
same,SPOT peptide array binding signal intensity,AgNbp2,31.5
same,SPOT peptide array binding signal intensity,AgRvs167,4
same,SPOT peptide array binding signal intensity,AgSho1,108
same,SPOT peptide array binding signal intensity,AgSla1-D1-D2,39.5
same,SPOT peptide array binding signal intensity,AgSla1-D3,7.5
same,SPOT peptide array binding signal intensity,CaAbp1-D1,407
same,SPOT peptide array binding signal intensity,CaAbp1-D2,32.5
same,SPOT peptide array binding signal intensity,CaBbc1,15.2
same,SPOT peptide array binding signal intensity,CaBem1-D1,0.5
same,SPOT peptide array binding signal intensity,CaBzz1-D1,160
same,SPOT peptide array binding signal intensity,CaBzz1-D2,48.5
same,SPOT peptide array binding signal intensity,CaCyk3,≤ 0
same,SPOT peptide array binding signal intensity,CaFus1,968
same,SPOT peptide array binding signal intensity,CaHof1,≤ 0
same,SPOT peptide array binding signal intensity,CaHse1,9
same,SPOT peptide array binding signal intensity,CaLsb1,2
same,SPOT peptide array binding signal intensity,CaLsb4,16
same,SPOT peptide array binding signal intensity,CaMyo5,4.5
same,SPOT peptide array binding signal intensity,CaNbp2,325
same,SPOT peptide array binding signal intensity,CaRvs167,105
same,SPOT peptide array binding signal intensity,CaRvs167-3,752
same,SPOT peptide array binding signal intensity,CaSho1,700
same,SPOT peptide array binding signal intensity,CaSla1-D1-D2,2
same,SPOT peptide array binding signal intensity,CaSla1-D3,26
same,SPOT peptide array binding signal intensity,ScAbp1,48
same,SPOT peptide array binding signal intensity,ScBbc1,0.25
same,SPOT peptide array binding signal intensity,ScBem1-D1,7
same,SPOT peptide array binding signal intensity,ScBzz1-D1,32
same,SPOT peptide array binding signal intensity,ScBzz1-D2,207
same,SPOT peptide array binding signal intensity,ScCyk3,10.5
same,SPOT peptide array binding signal intensity,ScFus1,527
same,SPOT peptide array binding signal intensity,ScHof1,1.25
same,SPOT peptide array binding signal intensity,ScHse1,1460
same,SPOT peptide array binding signal intensity,ScLsb1,5.75
same,SPOT peptide array binding signal intensity,ScLsb2,1
same,SPOT peptide array binding signal intensity,ScLsb3,1.53e-05
same,SPOT peptide array binding signal intensity,ScLsb4,3
same,SPOT peptide array binding signal intensity,ScMyo3,1
same,SPOT peptide array binding signal intensity,ScMyo5,1
same,SPOT peptide array binding signal intensity,ScNbp2,29
same,SPOT peptide array binding signal intensity,ScPex13,4.5
same,SPOT peptide array binding signal intensity,ScRvs167,21.8
same,SPOT peptide array binding signal intensity,ScSho1,696
same,SPOT peptide array binding signal intensity,ScSla1-D1-D2,42
same,SPOT peptide array binding signal intensity,ScSla1-D3,7.75
same,SPOT peptide array binding signal intensity,SpAbp1-D1,30.5
same,SPOT peptide array binding signal intensity,SpBbc1,11.2
same,SPOT peptide array binding signal intensity,SpBzz1-D1,132
same,SPOT peptide array binding signal intensity,SpBzz1-D2,≤ 0
same,SPOT peptide array binding signal intensity,SpCyk3,≤ 0
same,SPOT peptide array binding signal intensity,SpHof1,75.5
same,SPOT peptide array binding signal intensity,SpHof1-2,13
same,SPOT peptide array binding signal intensity,SpHof1-3,640
same,SPOT peptide array binding signal intensity,SpHse1,558
same,SPOT peptide array binding signal intensity,SpLsb1,1.75
same,SPOT peptide array binding signal intensity,SpLsb4,26
same,SPOT peptide array binding signal intensity,SpMyo1,≤ 0
same,SPOT peptide array binding signal intensity,SpNbp2,95.5
same,SPOT peptide array binding signal intensity,SpPex13,13
same,SPOT peptide array binding signal intensity,SpRvs167,18.2
same,SPOT peptide array binding signal intensity,SpSla1-D1-D2,≤ 0
same,SPOT peptide array binding signal intensity,SpSla1-D3,4
